According to PubChem BioAssay AID743330 (NMMLSC, 2014):
The source made the active and inactive calls. The rule behind the calls is not given here.

System: Rab7
Assay: GTPase panel EC50 shift with labeled GTP level, profiling panel, mechanism study, biochemical, four GTPases, bead flow cytometry (AID 743330)
Conditions: bead-based flow cytometry, fluorescent GTP binding to GTPases

Row | SMILES | EC50
1 | CC1(C)Cc2c(sc(NC(=S)NC(=O)c3ccc(F)cc3)c2C(=O)O)CO1 | 33 nM (active)
2 | CCC1(C)Cc2c(sc(NC(=S)NC(=O)c3ccccc3)c2C(=O)O)CO1 (configuration not stated) | 7 nM (active)
